# Measured values: PubChem BioAssay (EPA / NIEHS)
# Calls of active or inactive are those of the source. Rule for the calls: active = hit-call score of the fitted dose curve at least 0.9, where 1 is the maximum; inactive = score below 0.9.
# Tests used:
# [1] = read-out: Interleukin-1 alpha (IL1a), IL1A (gene 3552); assay: BSK_KF3CT_IL1a: BioMAP Diversity Plus: KF3CT Assay for Interleukin-1 alpha (IL1a) Biomarker Activity (AID 2283070); conditions: primary human keratinocytes with fibroblasts; actives raise or lower the signal
# Procedure, shortened: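 Human keratinocyte plus foreskin fibroblast primary co-culture, sampled 24 h after chemical dosing. IL-1a measured by ELISA; responses fitted bidirectionally against DMSO baseline (negative control), so gain or loss of signal both count.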
# [2] = read-out: TIMP metallopeptidase inhibitor 2 (TIMP2), TIMP2 (gene 7077); assay: BSK_KF3CT_TIMP2: BioMAP Diversity Plus: KF3CT Assay for TIMP metallopeptidase inhibitor 2 (TIMP2) Biomarker Activity (AID 2283071); conditions: primary human keratinocytes with fibroblasts; actives raise or lower the signal
# Procedure, shortened: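 Cells: human keratinocytes co-cultured with foreskin fibroblasts. Treat with chemical, 24 h. Measure TIMP-2 by ELISA; fit curves bidirectionally vs DMSO baseline.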
# [3] = read-out: Transforming growth factor beta 1 (TGFb1), TGFB1 (gene 7040); assay: BSK_KF3CT_TGFb1: BioMAP Diversity Plus: KF3CT Assay for Transforming growth factor beta 1 (TGFb1) Biomarker Activity (AID 2283072); conditions: primary human keratinocytes with fibroblasts; actives raise or lower the signal
# Procedure, shortened: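 Primary human skin cells (keratinocytes, foreskin fibroblasts) were co-cultured, exposed to test chemical and sampled at 24 h. TGF-b1 levels were measured by ELISA and fitted bidirectionally relative to DMSO.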
# [4] = read-out: C-C motif chemokine 2 (Homo sapiens) (UniProt P13500); assay: BSK_KF3CT_MCP1: BioMAP Diversity Plus: KF3CT Assay for Monocyte Chemoattractant Protein 1 (MCP1/CCL2) Biomarker Activity (AID 2283073); conditions: primary human keratinocytes with fibroblasts; actives raise or lower the signal
# Procedure, shortened: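 ELISA read-out of MCP-1, 24 h post-dose, in primary human skin keratinocytes co-cultured with fibroblasts. Parallel SRB staining monitors cytotoxicity; changes fitted both directions relative to DMSO.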
# [5] = read-out: Matrix Metallopeptidase 9 (MMP9), MMP9 (gene 4318); assay: BSK_KF3CT_MMP9: BioMAP Diversity Plus: KF3CT Assay for Matrix Metallopeptidase 9 (MMP9) Biomarker Activity (AID 2283074); conditions: primary human keratinocytes with fibroblasts; actives raise or lower the signal;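 for AC50: MMP9 protein level quantified by ELISA in the co-culture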
# Procedure, shortened: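 Keratinocyte plus foreskin fibroblast human primary skin co-culture was dosed with chemical and MMP-9 was quantified by ELISA 24 h later. Bidirectional curve fitting used DMSO as negative control and activity baseline.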
# [6] = read-out: urokinase plasminogen activator (uPA), PLAU (gene 5328); assay: BSK_KF3CT_uPA: BioMAP Diversity Plus: KF3CT Assay for urokinase plasminogen activator (uPA) Biomarker Activity (AID 2283075); conditions: primary human keratinocytes with fibroblasts; actives raise or lower the signal
# Procedure, shortened: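 Human keratinocyte plus foreskin fibroblast primary co-culture exposed to chemical for 24 h. uPA levels were quantified by ELISA, and activity was fitted bidirectionally against a DMSO negative-control baseline.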
# CD40, CD40 (gene 958) = assay: BSK_LPS_CD40: BioMAP Diversity Plus: LPS Assay for CD40 Biomarker Activity (AID 2283076); conditions: primary human HUVEC with PBMC; actives raise or lower the signal
# Procedure, shortened: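 In the LPS system of human endothelial cells with peripheral blood mononuclear cells, CD40 levels were read by ELISA 24 h post-treatment. Signal changes in either direction were fitted against the DMSO baseline, with parallel SRB protein staining.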
# [7] = read-out: Interleukin-8 (IL8), CXCL8 (gene 3576); assay: BSK_LPS_IL8: BioMAP Diversity Plus: LPS Assay for Interleukin-8 (IL8) Biomarker Activity (AID 2283078); conditions: primary human HUVEC with PBMC; actives raise or lower the signal
# Procedure, shortened: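 ELISA read-out of IL-8 after 24 h chemical treatment of LPS-activated endothelial/PBMC human primary co-cultures. Changes either up or down relative to DMSO; overt cytotoxicity checked by sulforhodamine B staining in parallel wells.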
# [8] = BSK_LPS_SRB: Viability Assessment in the BioMAP Diversity Plus: LPS Assay (AID 2283079); conditions: primary human HUVEC with PBMC;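 note: total protein by sulforhodamine B absorbance as a cytotoxicity measure; measured one day after compound addition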
# Procedure, shortened: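 SRB viability endpoint: cells fixed with 10% TCA, stained with 0.1% SRB, read at 560 nm, 24 h post-dose. HUVEC/PBMC co-culture; signal change in either direction scored relative to DMSO.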
# [9] = read-out: E-selectin (Homo sapiens) (UniProt P16581); assay: BSK_LPS_Eselectin: BioMAP Diversity Plus: LPS Assay for Eselectin Biomarker Activity (AID 2283077); conditions: primary human HUVEC with PBMC; actives raise or lower the signal
# Procedure, shortened: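 E-selectin ELISA on LPS-stimulated endothelial cell/PBMC co-cultures, read 24 h post-treatment; gains and losses fitted against DMSO. Parallel SRB staining (0.1% SRB after 10% TCA fixation, 560 nm) flags overt cytotoxicity.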
# Chain of E-selectin (Homo sapiens) (P16581 whole entry, looked up): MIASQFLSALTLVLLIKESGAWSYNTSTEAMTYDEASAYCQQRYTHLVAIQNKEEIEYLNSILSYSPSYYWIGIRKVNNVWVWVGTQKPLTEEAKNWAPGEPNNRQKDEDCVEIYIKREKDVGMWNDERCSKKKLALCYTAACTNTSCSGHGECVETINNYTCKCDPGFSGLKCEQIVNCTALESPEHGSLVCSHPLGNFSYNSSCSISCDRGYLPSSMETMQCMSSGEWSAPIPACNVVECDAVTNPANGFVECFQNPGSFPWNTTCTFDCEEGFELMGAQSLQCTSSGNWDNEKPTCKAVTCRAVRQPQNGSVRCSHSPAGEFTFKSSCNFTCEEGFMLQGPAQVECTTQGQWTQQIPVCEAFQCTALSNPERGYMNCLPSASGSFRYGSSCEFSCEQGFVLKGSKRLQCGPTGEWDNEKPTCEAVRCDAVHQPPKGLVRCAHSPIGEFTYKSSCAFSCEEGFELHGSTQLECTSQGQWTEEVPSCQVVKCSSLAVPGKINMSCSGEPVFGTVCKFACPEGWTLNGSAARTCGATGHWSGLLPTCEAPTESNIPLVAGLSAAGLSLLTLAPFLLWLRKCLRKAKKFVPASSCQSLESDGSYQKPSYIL
smiles,measurement,setting,value
CCOCN(C(=O)CCl)c1c(C)cccc1CC,outcome,[1],inactive
same,outcome,[2],inactive
same,outcome,[3],inactive
same,outcome,[4],inactive
same,AC50,[5],12.7 µM (active)
same,outcome,[6],inactive
same,AC50,"CD40, CD40 (gene 958)",14.8 µM (active)
same,outcome,[7],inactive
same,AC50,[8],22.7 µM (active)
COC(=O)c1ccccc1S(=O)(=O)NC(=O)N(C)c1nc(C)nc(OC)n1,outcome,[1],inactive
same,outcome,[2],inactive
same,outcome,[3],inactive
same,outcome,[4],inactive
same,outcome,[5],inactive
same,outcome,[6],inactive
same,outcome,"CD40, CD40 (gene 958)",inactive
same,outcome,[7],inactive
same,outcome,[8],inactive
CC(C)OC(=O)Nc1cccc(Cl)c1,outcome,[1],inactive
same,outcome,[2],inactive
same,outcome,[3],inactive
same,outcome,[4],inactive
same,outcome,[5],inactive
same,outcome,[6],inactive
same,outcome,"CD40, CD40 (gene 958)",inactive
same,outcome,[7],inactive
same,AC50,[8],3.97 µM (active)
N#CN,outcome,[1],inactive
same,outcome,[2],inactive
same,outcome,[3],inactive
same,outcome,[4],inactive
same,outcome,[5],inactive
same,outcome,[6],inactive
same,outcome,"CD40, CD40 (gene 958)",inactive
same,outcome,[7],inactive
same,outcome,[8],inactive
O=S1OCC2C(CO1)C1(Cl)C(Cl)=C(Cl)C2(Cl)C1(Cl)Cl (configuration not stated),AC50,[1],29.1 µM (active)
same,AC50,[2],26.9 µM (active)
same,outcome,[3],inactive
same,AC50,[5],15.9 µM (active)
same,AC50,[6],30.9 µM (active)
same,AC50,"CD40, CD40 (gene 958)",29.2 µM (active)
same,AC50,[7],33.5 µM (active)
Oc1ccc(Cl)cc1Cc1ccccc1,AC50,"CD40, CD40 (gene 958)",21.1 µM (active) [middle of 7 runs]
same,AC50,[7],35.3 µM (active) [middle of 7 runs]
same,AC50,[8],29.3 µM (active) [middle of 7 runs]
O=C1c2ccccc2C(=O)N1SC(Cl)(Cl)Cl,outcome,[1],inactive
same,outcome,[2],inactive
same,outcome,[3],inactive
same,outcome,[4],inactive
same,outcome,[5],inactive
same,outcome,[6],inactive
same,outcome,"CD40, CD40 (gene 958)",inactive
same,outcome,[7],inactive
same,AC50,[8],0.303 µM (active)
CNC(=O)Oc1cccc(N=CN(C)C)c1,outcome,[1],inactive
same,outcome,[2],inactive
same,outcome,[3],inactive
same,outcome,[4],inactive
same,outcome,[5],inactive
same,outcome,[6],inactive
same,AC50,"CD40, CD40 (gene 958)",13.5 µM (active)
same,AC50,[7],20 µM (active)
same,outcome,[8],inactive
[2H]C1([2H])[n+]2ccccc2-c2cccc[n+]2C1([2H])[2H],AC50,[1],20 µM (active)
same,outcome,[2],inactive
same,outcome,[3],inactive
same,AC50,[5],13.3 µM (active)
same,AC50,[6],28.9 µM (active)
same,outcome,"CD40, CD40 (gene 958)",inactive
same,outcome,[9],inactive
same,outcome,[7],inactive
same,outcome,[8],inactive
Cc1[nH]c(=O)n(C(C)(C)C)c(=O)c1Cl,outcome,[1],inactive
same,outcome,[2],inactive
same,outcome,[3],inactive
same,outcome,[4],inactive
same,outcome,[5],inactive
same,outcome,[6],inactive
same,outcome,[9],inactive
same,outcome,[7],inactive
same,outcome,[8],inactive
CCOc1nc(NC)nc(NC(=O)NS(=O)(=O)c2ccccc2C(=O)OC)n1,outcome,[1],inactive
same,outcome,[2],inactive
same,outcome,[3],inactive
same,outcome,[4],inactive
same,AC50,[5],30.4 µM (active)
same,AC50,[6],37 µM (active)
same,outcome,"CD40, CD40 (gene 958)",inactive
same,outcome,[7],inactive
same,outcome,[8],inactive
COP(=S)(OC)Oc1ccc([N+](=O)[O-])cc1,outcome,[1],inactive
same,AC50,[2],34.6 µM (active)
same,outcome,[3],inactive
same,outcome,[4],inactive
same,outcome,[5],inactive
same,outcome,[6],inactive
same,AC50,"CD40, CD40 (gene 958)",20 µM (active)
same,outcome,[7],inactive
same,AC50,[8],10.5 µM (active)
CCCN(CCC)c1c([N+](=O)[O-])cc(C(F)(F)F)cc1[N+](=O)[O-],outcome,[1],inactive
same,outcome,[2],inactive
same,outcome,[3],inactive
same,outcome,[4],inactive
same,outcome,[5],inactive
same,outcome,[6],inactive
same,AC50,"CD40, CD40 (gene 958)",20.4 µM (active)
same,outcome,[7],inactive
same,outcome,[8],inactive
CNC(=O)/C=C(\C)OP(=O)(OC)OC,outcome,[1],inactive
same,outcome,[2],inactive
same,outcome,[3],inactive
same,outcome,[4],inactive
same,outcome,[5],inactive
same,outcome,[6],inactive
same,outcome,"CD40, CD40 (gene 958)",inactive
same,outcome,[7],inactive
same,outcome,[8],inactive
N#Cc1c(Cl)c(Cl)c(Cl)c(C#N)c1Cl,AC50,[1],1.5 µM (active)
same,AC50,[2],1.89 µM (active)
same,AC50,[3],1.32 µM (active)
same,AC50,[4],1.79 µM (active)
same,AC50,[5],1.23 µM (active)
same,AC50,[6],1.66 µM (active)
same,AC50,"CD40, CD40 (gene 958)",0.148 µM (active)
same,AC50,[7],1.2 µM (active)
same,AC50,[8],3.65 µM (active)
